The source of these data is PubChem BioAssay (NCATS).

Structures are written as SMILES. Results filed as inconclusive are left out. Active and inactive are the calls of the source. Calls follow the shape of the full dose curve.

Chain of Vitamin D3 receptor (Homo sapiens) (P11473 whole entry, looked up): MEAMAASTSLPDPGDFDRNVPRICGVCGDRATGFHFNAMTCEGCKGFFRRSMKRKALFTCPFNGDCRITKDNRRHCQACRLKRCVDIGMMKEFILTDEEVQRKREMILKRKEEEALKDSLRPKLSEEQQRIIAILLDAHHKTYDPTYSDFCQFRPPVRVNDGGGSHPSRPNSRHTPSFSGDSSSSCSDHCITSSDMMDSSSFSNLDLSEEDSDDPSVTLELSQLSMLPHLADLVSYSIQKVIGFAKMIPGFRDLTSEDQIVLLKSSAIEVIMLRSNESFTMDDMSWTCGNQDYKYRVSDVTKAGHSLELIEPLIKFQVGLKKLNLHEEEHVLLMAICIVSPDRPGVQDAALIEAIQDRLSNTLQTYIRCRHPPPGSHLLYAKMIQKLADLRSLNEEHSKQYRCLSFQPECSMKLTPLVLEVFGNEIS

In this experiment the target is Vitamin D3 receptor (Homo sapiens) (UniProt P11473). Nature of the experiment: qHTS assay for small molecule antagonists of vitamin D receptor signaling (AID 588541).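 Also: receptor activated by calcitriol during compound treatment.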 As to conditions: HEK293T VDR-UAS-bla, beta-lactamase ratio, antagonist mode; series mostly up to 76.7 µM. An excerpt:
NIH Chemical Genomics Center [NCGC]
U.S. Environmental Protection Agency [EPA]
National Institutes of Environmental Health Sciences [NIEHS]
National Toxicology Program [NTP]
The Vitamin D receptor (VDR) is a member of nuclear hormone receptor superfamily and it plays a critical role in calcium homeostasis and bone metabolism. It plays a role in inducing cell differentiation, inhibiting cell growth and in thrombogenicity. So, VDR that mediates these effects represents a pharmacological target in prevention and treatment of hyperproliferative malignancies, such as cancer and psoriasis, cardiovascular, immunological, inflammatory and renal diseases etc.
NCGC Assay Protocol Summary
Using a beta-lactamase reporter-gene under control of Vitamin D receptor (VDR) response element, a cell-based assay [GeneBLAzer (VDR -UAS-bla assay developed by Invitrogen] was used to measure VDR ligands signaling. GeneBLAzer VDR -UAS-bla HEK293T cells were used with assay medium containing 2% charcoal-stripped FBS. The assay was performed in clear bottom black Greiner 1536-well plates. Library compounds were measured for their ability to inhibit the reporter gene activity. Compounds were screened in a titration series in 1536-well format. The fluorescence intensity (405 nm excitation, 460/530 nm emission) was measured using an EnVision plate reader. Data was normalized relative to 1-alpha,25-Dihydroxy vitaminD3 control (50 nM, 100%) and DMSO only wells (basal, 0%). Concentration-response titration points for each compound were fitted to the Hill equation yielding concentrations of half-maximal inhibition (IC50) and maximal response (efficacy) values.
qHTS protocol for VDR beta-lactamase assay in antagonist mode
[Step] [Parameter] [Value] [Description]
1. Reagent; 5 uL; 2000 cells/well
2. Incubation; 37 C for 5 hrs
4. Controls (DMSO); 23 nL,
5. Agonist (Stimulator); 1uL; 1-alpha,25-Dihydroxy vitaminD3 at 50 nM and 3 nM final concentrations
6. Incubation; 37 C for 16 hrs
7. Detection reagent; 1 uL of CCF4-dye
8. Incubation; RT for 2 hrs
9. Detection; Fluorescence; Envision plate reader
(Quantitative high-throughput screening tests each substance at several concentrations.)
Regarding `ClCC(Br)CBr` (stereo not given), the result was inactive.
The result for `CCOC(=O)CBr` reads “inactive”; that for `Cc1ccc(N)c(C)c1`, “inactive”; that for `CC(C)(Cl)[N+](=O)[O-]`, “inactive”.
Under `c1ccc(P(c2ccccc2)c2ccccc2)cc1` stands “inactive”.
Consider `CN1CSC(=S)N(C)C1`, for which the outcome was inactive.
Under `COc1cc(-c2ccc(N)c(OC)c2)ccc1N` stands “inactive”.
Under `O=[N+]([O-])c1cc(Cl)c(Cl)cc1Cl` stands “inactive”; under `OCC(Cl)CCl` (stereo not given), “inactive”; under `CN(C)c1ccc(N=Nc2ccccc2)cc1`, “inactive”.
For `C=C(Cl)CCl`, the result was inactive.
The result for `COc1c(C(C)(C)C)cc([N+](=O)[O-])c(C)c1[N+](=O)[O-]` reads “inactive”.
The result for `Nc1ccc2ccccc2c1` reads “inactive”; that for `O=Cc1ccc(Cl)cc1Cl`, “inactive”; that for `CN(C)C(=O)Cl`, “inactive”.
For `C1CC2OC2CC1C1CO1` (stereo not given), the result was inactive.
Under `c1ccc2c(c1)CCNC2` stands “inactive”; under `CCCCCc1cc(O)cc(O)c1`, “inactive”.
With `Nc1c(Br)cc([N+](=O)[O-])cc1[N+](=O)[O-]`, the outcome was inactive.
The result for `CCC[N+](=O)[O-]` reads “inactive”.
Under `O=C(O)C(Cl)Br` (stereo not given) stands “inactive”; under `CN(C)C(=O)Nc1cccc(C(F)(F)F)c1`, “inactive”.
With `CCCCC(CC)COC(=O)c1ccc(C(=O)OCC(CC)CCCC)c(C(=O)OCC(CC)CCCC)c1` (stereo not given), the outcome was inactive.
As for `CCC/C=N/O`, the outcome was inactive.
The result for `ClCC(Cl)CCl` reads “inactive”; that for `Cc1coc2c1CCC(C)C2` (stereo not given), “inactive”.
For the compound `O=[N+]([O-])c1cccc(CCl)c1`, the outcome was inactive.
Take `[N-]=[N+]=[N-]`: the outcome was inactive.
Take `CCN(N=O)C(N)=O`: the result was inactive.
Under `[O-][Cl+2]([O-])O` stands “inactive”; under `Oc1cc(Cl)ccc1Cl`, “inactive”; under `COC(=O)c1ccccc1N`, “inactive”.
Under `CC(C)OC(=O)Cc1ccccc1` stands “inactive”.
The result for `CCN(CC)N=O` reads “inactive”.
Take `Cc1ccccc1[N+](=O)[O-]`: the outcome was inactive.
Under `N#CC(O)c1ccccc1` (stereo not given) stands “inactive”; under `ClC(Cl)C(Cl)Cl`, “inactive”; under `CC(=O)NNc1ccccc1`, “inactive”.
Take `CC(C#N)CCC#N` (stereo not given): the outcome was inactive.
Under `O=S(=O)(Cl)c1ccccc1` stands “inactive”.
